From PubChem BioAssay (Tox21) come the findings set out here.

Where “and” joins values, the source holds several entries; their conditions need not be identical. Equal entries are not always repeated. A number with no mark means an inactive call. Calls of active or inactive are those of the source. The call rests on the fitted dose curve; in most records, active means well fitted curve in the direction sought with a large enough effect in the repeat runs; inconclusive means weak or mixed curves; inactive means flat fitted curve, though single readings scatter.
On the % scale 0 is the no-effect control and ±100 the full control effect.

This test in a line: qHTS assay to test for compound auto fluorescence at 460 nm (blue) in HEK293 cells (AID 720678). The following applies: blue autofluorescence 405/460 nm; series mostly up to 91.3 µM. The text has this: National Center for Advancing Translational Sciences [NCATS]
NIH Chemical Genomics Center [NCGC]
U.S. Environmental Protection Agency [EPA]
National Institutes of Environmental Health Sciences [NIEHS]
National Toxicology Program [NTP]
U.S. Food and Drug Administration [FDA]
Compound auto fluorescence often interferes with screening of the compound library against various biological targets and signaling pathways. Some of these compounds may have fluorophoric properties. Such properties may interfere with the assay outputs resulting in false positives and/or negatives. To decrease such complications and ensure the compound activities are relevant in terms of biological response, the Tox21 10K compound library was screened for auto fluorescence.
From the fluorophores used as reporter signals in our screening assays, the auto fluorescence equivalencies of compounds against three fluorophores have been evaluated: Triamterene, Fluorescein and Rose Bengal sodium for blue, green and red fluorescence, respectively. The fluorescence intensities were measured using Excitation/Emission wavelengths at 405/460nm, 485/535nm and 540/590nm for blue, green and red labels, respectively. This assay includes the blue fluorescence data.
Tox21 Assay Protocol Summary:
2,000 HEK293 cells in 5 uL of culture medium containing 10% dialyzed FBS per well were dispensed into black wall/clear bottom 1536-well plates using a Multidrop Combi Dispenser (Thermo Scientific). The assay plates were incubated for 4-5 hr at 37C to allow cell attachment to the well bottom, followed by the transfer of 23 nL compound or DMSO vehicle by a pintool work station (Kalypsys, San Diego, CA). After the assay plates were incubated overnight at 37C and 5% CO2, fluorescence intensities in the assay plates were measured by an Envision (PerkinElmer, Shelton, CT) plate reader using three labels for measuring blue, green and red fluorescence at […] 460, 535 and 590nm respectively.
(qHTS replaces the single test concentration by a dilution series.)
Consider `CCCCNS(=O)(=O)c1ccccc1`, for which the call was inactive. `CN(C)c1nc(N(C)C)nc(N(C)C)n1`: the fluorescence, % of triamterene was 0.0425% [at 18.6 µM] and 0.0657% [at 3.72 µM]. Take `C[C@]12CC[C@H]3[C@@H](CCC4=CC(=O)CC[C@@]43C)[C@@H]1CC[C@@H]2C(=O)CO`: the compound was called inactive.

Consider `Nc1ncnc2nc[nH]c12`, for which the call was inactive. Take `C/C=C/C(=O)O`: the compound was classed as inactive.

In the case of `CCOCCOCCO`, the result was inactive. For `OC(CCl)CCl`, the call was inactive. `CC(=O)c1ccccn1`: the call was inactive. As for `COc1c(Cl)c(Cl)c(Cl)c(Cl)c1Cl`, the call was inactive. Turning to `O=C1OC2(c3cc(Br)c(O)c(Br)c3Oc3c2cc(Br)c(O)c3Br)c2c(Cl)c(Cl)c(Cl)c(Cl)c21`, the call was inactive. Regarding `CC(=O)C1(C)CC2=C(CCCC2(C)C)CC1C` (stereo not given), the outcome was inactive. For the compound `CC(C)OC=O`, the outcome was inactive. As for `CCCCc1oc2ccccc2c1C(=O)c1cc(I)c(OCCN(CC)CC)c(I)c1`, the outcome was inactive.

Take `OCCO`: the compound was classed as inactive. As to `O=C(Nc1ccc(Cl)cc1)Nc1ccc(Cl)c(Cl)c1`, the call was inactive. In the case of `c1cc(N(CC2CO2)CC2CO2)ccc1OCC1CO1` (stereo not given), the call was inactive. Regarding `O=C(COc1ccc(Cl)cc1)N1CCN(Cc2ccc3c(c2)OCO3)CC1`, the result was inactive.

As for `CCCCC(CC)COCC1CO1` (stereo not given), the compound was called inactive. Consider `Nc1ccccc1N`, for which the result was inactive. For the compound `CC(=O)O[C@]1(C(C)=O)CC[C@H]2[C@@H]3C=C(Cl)C4=CC(=O)[C@@H]5C[C@@H]5[C@]4(C)[C@H]3CC[C@@]21C`, the compound was called inactive. With `COc1ccc(OC)c(C(O)CNC(=O)CN)c1` (stereo not given), the result was inactive. In the case of `COc1cc([C@@H]2c3cc4c(cc3[C@H](O)[C@H]3COC(=O)[C@H]23)OCO4)cc(OC)c1OC`, the outcome was inactive.

Take `O=S(=O)(O)c1ccc(O)cc1`: the result was inactive. In the case of `O=C(c1ccccc1)c1ccc(O)cc1O`, the compound was called inactive. For `Cc1c(C(N)=O)cc([N+](=O)[O-])cc1[N+](=O)[O-]`, the call was inactive. For the compound `O=C=Nc1ccc(Cc2ccc(N=C=O)cc2)cc1`, the compound was classed as inactive.

On to `CNCCCC12CCC(c3ccccc31)c1ccccc12`, for which the compound was called inactive.

On to `CCC(C)(O)CCCC(C)C` (stereo not given), for which the result was inactive. For `C=CC(C)(CCC=C(C)C)OC(C)=O` (stereo not given), the compound was classed as inactive. As for `Nc1ccc(Cl)cc1Cl`, the outcome was inactive. For `Cc1cccc([N+](=O)[O-])c1C`, the outcome was inactive. Consider `CC(C)=CCCC(C)CCO` (stereo not given), for which the outcome was inactive. As to `COC(C)COC(C)COC(C)CO` (stereo not given), the compound was classed as inactive. Consider `O=Cc1ccccc1O`, for which the outcome was inactive. In the case of `C#C[C@]1(O)CC[C@H]2[C@@H]3CCC4=Cc5oncc5C[C@]4(C)[C@H]3CC[C@@]21C`, the compound was called inactive. Consider `c1ccc(Nc2ccccc2)cc1`, for which the compound was classed as inactive.

In the case of `CCCCC(CC)COC(=O)c1ccc(N(C)C)cc1` (stereo not given), the call was inactive. As to `Nc1ccc(Nc2ccccc2)cc1`, the outcome was inactive.

With `COc1ccc(C(=O)CC(=O)c2ccc(C(C)(C)C)cc2)cc1`, the compound was classed as inactive. Still for that read-out and setting: under `CCC(C)CO` (stereo not given) stands “inactive”.
